Assay results taken from PubChem BioAssay AID1347147 (National Center for Advancing Translational Sciences (NCATS), 2019).
Results filed as inconclusive are left out. Calls follow the shape of the dose curve; as a rule, active = well fitted inhibition curve with a large enough effect; inconclusive = small, poorly fitted or top-dose-only effect; inactive = no such curve, though single readings can be large or run the other way.

The compounds below were run against N-terminal Xaa-Pro-Lys N-methyltransferase 1 (Homo sapiens) (UniProt Q9BV86) (assay: qHTS Assay for Inhibitors of N-terminal methyltransferase 1 (NTMT1): MTaseGlo Confirmatory Screen, Round 2). Conditions: NTMT1 enzyme, MTase-Glo SAH luminescence; series mostly up to 57.4 µM; activity change, negative = inhibition: at the top concentration.
Procedure, shortened: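 Luminescent MTase-Glo readout of SAH formed in 30 min at RT by 125 nM NTMT1, 100 µM SAM and 1 µM SPKRIA substrate, after ~15 min compound preincubation. Percent inhibition versus no-enzyme and DMSO controls was Hill-fitted.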
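Also: plate controls were DMSO for no effect and no enzyme control for full effect.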

Chain of N-terminal Xaa-Pro-Lys N-methyltransferase 1 (Homo sapiens) (Q9BV86 whole entry, looked up): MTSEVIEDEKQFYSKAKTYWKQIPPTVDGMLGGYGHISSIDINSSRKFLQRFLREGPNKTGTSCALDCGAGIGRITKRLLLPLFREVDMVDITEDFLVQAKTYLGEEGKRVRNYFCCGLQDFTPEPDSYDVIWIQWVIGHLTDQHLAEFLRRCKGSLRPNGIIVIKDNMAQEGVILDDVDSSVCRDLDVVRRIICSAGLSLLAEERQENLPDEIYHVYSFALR

Activity change, negative = inhibition, inactive:
COc1ccc(C(=O)/C(Cc2cc(OC)c(OC)c(OC)c2)=C(\C(=O)O)c2ccc3c(c2)OCO3)cc1 -0.396%
CN(C)CCCc1cc(C(=O)Nc2ccc(-c3ccncc3)cc2)ccc1O -6.04%
COC(=O)C1=C(C)NC(C)=C(C(=O)OC)C1c1ccccc1[N+](=O)[O-] 1%
COc1cc2c(NC3CCN(C(C)C)CC3)nc(N3CCC(F)(F)CC3)nc2cc1OCCCN1CCCCC1 -11.7%
Cc1cc(C)c(CNC(=O)c2cc(-c3ccc(CN4CCOCC4)cc3)cc3c2cnn3C2CCCC2)c(=O)[nH]1 -6.46%
Cc1nnc(SCC2=C(C(=O)O)N3C(=O)[C@@H](NC(=O)Cn4cnnn4)[C@H]3SC2)s1 -2.31%
CCCc1cc(C)[nH]c(=O)c1CNC(=O)c1cc(-c2ccc(N3CCN(C(C)C)CC3)nc2)cc2c1cnn2C(C)C -20.9%
CCOC(=O)c1cnc2c(cnn2CC)c1NN=C(C)C -8.57%
Cc1[nH]c(=O)c(C#N)cc1-c1ccc2nccn2c1 -3.62%
CC(C)(C)c1ccc(S(=O)(=O)/C=C\C#N)cc1 -10.1%
CN(C)C(=O)/N=N/C(=O)N(C)C 1%
OCCN1CCN(CC/C=C2/c3ccccc3Sc3ccc(C(F)(F)F)cc32)CC1 -8.09%
CC[C@H](C)n1cc(C)c2c(C(=O)NCc3c(C)cc(C)[nH]c3=O)cc(-c3ccc(N4CCNCC4)nc3)cc21 -3.32%
C=CCN1CCc2c(cc(O)c(O)c2Cl)C(c2ccccc2)C1 (configuration not stated) -20.8%
O=C(Nc1ccc([N+](=O)[O-])cc1Cl)c1cc(Cl)ccc1O -11%
CCC(CC)n1ccc2c(C(=O)NCc3c(C)cc(C)[nH]c3=O)cc(C#N)cc21 -4.86%
Clc1ccc(N2CCN(Cc3c[nH]c4ncccc34)CC2)cc1 -5.18%
O=C(O)Cc1ccc(O)c(O)c1 -6.76%
CN1CCN(CCCN2c3ccccc3Sc3ccc(Cl)cc32)CC1 -16.2%
Oc1ccc(Cn2cc[nH]c2=S)cc1 -4.41%
CC(=O)/C=C1\C(=O)N(C)c2ccccc21 -4.49%
CCn1nc(C(=O)O)c(=O)c2cc3c(cc21)OCO3 0.226%
